The campaign covered roughly 3,400 compounds. About 840 (25%) were called active. Not shown: some 11% with an inconclusive outcome.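 How the source made its calls: active means fitted half-maximal concentration of signal decrease at or below twice the sample's top tested concentration; inconclusive means flat curve between -70 and -30 percent, or poor fit; inactive means flat within 30 percent, signal rise, or potency above limit.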 These entries were drawn from the full list. Results with a measured potency or affinity are listed apart.
assay: T. gondii growth inhibition with IFN-gamma, dose response, cell-based, ME49Luc, HeLa, luciferase, 72 h (AID 1259418); settings: T. gondii ME49Luc in IFN-y HeLa, stronger effect = lower value, -100% = high-dose IFN-γ control wells; at 19.5 µM unless noted

Row | SMILES | max activity
1 | CN1[C@H](CO)[C@@H]2c3ccccc3N(C(=O)C3CCCCC3)C[C@@H]21 | 65.5% (inactive)
2 | CCN1Cc2c(C(=O)Nc3ccc(C)cc3)ncn2-c2ccccc2S1(=O)=O | 5.65% (inactive)
3 | CC(C)n1c(C(=O)Nc2cccc(F)c2)nc2c1CCN(Cc1ccccc1)C2 | 12.5% (inactive)
4 | COc1ccc(CC(=O)N2CCC3(CC2)Nc2ccc(C)c(C)c2-n2cccc23)cc1OC | 11.1% [at 0.68 µM] (inactive)
5 | Cc1ccc(C)c(-c2coc(-c3ccc(NC(=O)Nc4ccccc4)cc3)n2)c1 | 17.8% [at 0.16 µM] (inactive)
6 | CCOCC1CC2(CCN(C(=O)COc3ccc(C)cc3)CC2)CO1 (stereo unspecified) | 14.2% (inactive)
7 | O=C(CC1N=C2c3ccccc3N=C(SCc3cc(=O)n4cc(Cl)ccc4n3)N2C1=O)NC1CCCCC1 (stereo unspecified) | 36.6% [at 10 µM] (inactive)
8 | FC(F)(F)c1cccc(N2CCN(c3nc(-c4ccc(Cl)cc4)nc4ccccc34)CC2)c1 | -11.2% [at 0.16 µM] (inactive)
9 | Cc1ccc(Cl)cc1NC(=O)N1CCN(Cc2nc(-c3cccc(Cl)c3)oc2C)CC1 | 11.1% [at 10 µM] (inactive)
10 | Cc1cccc(NC(=O)N2CCN(Cc3nc(-c4cccc(Cl)c4)oc3C)CC2)c1 | 12.6% (inactive)
11 | CCc1ccccc1NC(=O)N1CCN(Cc2nc(-c3cccc(Cl)c3)oc2C)CC1 | 17.6% [at 10 µM] (inactive)
12 | Cc1oc(-c2cccc(Cl)c2)nc1CN1CCN(C(=O)Nc2cccc(Cl)c2)CC1 | 10.8% [at 0.35 µM] (inactive)
13 | CCc1nc(OCC(=O)Nc2cc(C)ccc2C)c2ccccc2n1 | 10.4% [at 2.6 µM] (inactive)
14 | Cc1ccc(CC(=O)N2CCC3(CC2)Nc2cc(F)ccc2-n2cccc23)cc1 | -4.79% [at 0.35 µM] (inactive)
15 | COc1ccc2c(c1)NC1(CCN(C(=O)c3ccccc3F)CC1)c1cccn1-2 | 8.8% [at 5 µM] (inactive)
16 | CC(C)NC(=O)N1CC[C@@H]2[C@H]1c1cc(-c3ccc(F)cc3)ccc1N(C)[C@H]2CO | -31.5% (inactive)
17 | CC(C)NC(=O)N1CC[C@@H]2[C@@H](CO)N(C)c3ccc(-c4ccc(F)cc4)cc3[C@@H]21 | 26.2% [at 5 µM] (inactive)
18 | CN1c2ccc(C#Cc3cccnc3)cc2[C@@H]2[C@@H](CCN2C(=O)c2cccc(F)c2)[C@H]1CO | 11.4% (inactive)
19 | Fc1ccc(N2CCN(c3nc(-c4ccc(Cl)cc4)nc4ccccc34)CC2)cc1 | 8.24% (inactive)
20 | CCCCC(=O)Nc1ccc(-c2nc(-c3ccc(C)cc3C)co2)cc1 | 37.3% [at 10 µM] (inactive)
21 | O=S(=O)(c1cccs1)N1CCC2(CC1)NCCN=C2NCc1ccccc1Cl | -8.05% [at 1.35 µM] (inactive)
22 | Cc1ccc(S(=O)(=O)N2CCC3(CC2)NCCN=C3NCc2ccccc2F)c(C)c1 | -12.4% (inactive)
23 | O=C(NCCc1csc(-c2ccccc2)n1)[C@H]1CCCN1C(=O)Cc1ccc(F)cc1 | -17.3% [at 0.16 µM] (inactive)
24 | CCc1nc(OCC(=O)Nc2ccc(C)cc2C)c2ccccc2n1 | 12.9% [at 10 µM] (inactive)
25 | Cc1cc(C)cc(NC(=O)Nc2ccc(-c3nc(-c4ccccc4)co3)cc2)c1 | 19.9% [at 1.35 µM] (inactive)
26 | Cc1ccc(-c2nc(Cn3nnc(-c4nc(-c5ccc(OC(C)C)cc5)no4)c3C)c(C)o2)cc1 | 12.6% [at 0.16 µM] (inactive)

Row | SMILES | max activity
27 | Cc1cc(C)cc(NC(=O)N2CCN(Cc3nc(-c4ccccc4C)oc3C)CC2)c1 | 8.24% [at 1.35 µM] (inactive)
28 | Cc1ccc(Cl)cc1NC(=O)Nc1ccc(-c2nc(-c3ccccc3)co2)cc1 | -20.1% [at 0.16 µM] (inactive)
29 | Cc1ccc(-c2nc(Cn3nnc(-c4nc(-c5cccc(F)c5)no4)c3C)c(C)o2)cc1 | 3.99% (inactive)
30 | Cc1ccc(C)c(-c2coc(-c3ccc(NC(=O)NCCc4ccccc4)cc3)n2)c1 | 29.4% (inactive)
31 | OC[C@H]1[C@@H](c2ccc(C#Cc3ccccc3F)cc2)[C@@H]2CN(CC3CCOCC3)CCCCN12 | 9.11% [at 1.2 µM] (inactive)
32 | C[C@H]1[C@H](NC(=O)/C(=N\OC(C)(C)C(=O)O)c2csc(N)n2)C(=O)N1S(=O)(=O)O | 14% [at 21 µM] (inactive)
33 | COc1ccc2c(c1)NC1(CCN(C(=O)Cc3ccccc3C)CC1)c1cccn1-2 | -9.29% [at 0.16 µM] (inactive)
34 | CCc1nc(OCC(=O)Nc2ccc(C)cc2Br)c2ccccc2n1 | -11.9% [at 2.6 µM] (inactive)
35 | COc1ccc(CCNc2nc(SCc3ccc(F)cc3)nc3ccccc23)cc1OC | -14.5% [at 5 µM] (inactive)
36 | CCOC(=O)C(=O)Nc1ccc(-c2nc(-c3ccccc3)co2)cc1 | 10.7% [at 5 µM] (inactive)
37 | Cc1ccc(-c2nc(Cn3nnc(-c4nc(-c5cccc(Br)c5)no4)c3C)c(C)o2)cc1 | 7.23% [at 0.16 µM] (inactive)
38 | CCOc1ccc(C(=O)N2CCC(C(=O)NCCc3csc(C)n3)CC2)cc1 | 13.7% (inactive)
39 | Cc1ccc(C)c(-c2coc(-c3ccc(NC(=O)Cc4cccs4)cc3)n2)c1 | 19.4% (inactive)
40 | O=C(CC1N=C2c3ccccc3N=C(SCc3cc(=O)n4ccccc4n3)N2C1=O)NCc1ccc(F)cc1 (stereo unspecified) | 17.7% [at 2.6 µM] (inactive)
41 | COc1ccc(CCC(=O)N2CCC3(CC2)Nc2cc(F)ccc2-n2cccc23)cc1 | 14.7% [at 0.68 µM] (inactive)
42 | O=C(Nc1ccc(-c2nc(-c3cccc(Br)c3)co2)cc1)Nc1ccc2c(c1)OCCO2 | 9.52% [at 0.16 µM] (inactive)
43 | Cc1ccc(-c2nc(CN3CCN(C(=O)Nc4cccc(C)c4C)CC3)c(C)o2)cc1 | 12.5% [at 10 µM] (inactive)
44 | CN(CCNc1nc(-c2ccc(Cl)cc2)nc2ccccc12)C1CCCCC1 | -24.3% [at 2.6 µM] (inactive)
45 | COc1ccc(-c2nc(NCCCc3ccccc3)c3ccccc3n2)cc1 | -17% [at 1.35 µM] (inactive)
46 | CCCCNc1nc(-c2ccc(OC)cc2)nc2ccccc12 | 22.7% (inactive)
47 | COc1ccc(-c2nc(NCCN(Cc3ccco3)C3CCCC3)c3ccccc3n2)cc1 | -27.6% [at 2.6 µM] (inactive)
48 | CCCNc1nc(-c2ccc(OC)cc2)nc2ccccc12 | -34.8% [at 0.35 µM] (inactive)
49 | COc1ccc(-c2nc(NCc3ccccc3)c3ccccc3n2)cc1 | 16.2% (inactive)
50 | COc1ccc(CNc2nc(-c3ccc(OC)cc3)nc3ccccc23)cc1 | -17.8% [at 10 µM] (inactive)
51 | COc1ccc(-c2nc(NCCC(C)C)c3ccccc3n2)cc1 | -29.2% [at 0.68 µM] (inactive)

From PubChem BioAssay AID1259418 (Broad Institute, 2018)
